Only some compounds are listed: those with a hit (about 21% of all), similar ones and a draw of the others.
Pf growth 48h = Primary qHTS for delayed death inhibitors of the malarial parasite plastid, 48 hour incubation. P. falciparum luciferase growth in erythrocytes, 48 h. Potency, µM (titrated, usually from 28.7 µM), for the others: at the top dose activity change, negative = inhibition, hits mostly inhibitors. 310,000 compounds, 5.9% hits; also: potency is read from the fitted curve at half-maximal effect; % is scaled to controls: 0 for no effect and ±100 for the full control effect
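Read-out is firefly luciferase luminescence from an integrated reporter in P. falciparum, so falling signal marks reduced parasite growth. Infected erythrocytes were at 2% hematocrit and 0.1% parasitemia (final) in Albumax-supplemented RPMI 1640.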
Shiga inhibitor = A qHTS for Small Molecule Inhibitors of Shiga Toxin; Vero cells, Shiga toxin protein synthesis inhibition reporter; inhibition, % at 38.7 µM; 290,000 compounds, 9.2% hits; in the data active = inhibition mostly above about 28%, no sharp cut-off; inactive = mostly below about 43%; also: 0% is about no effect
AMA1 RON2 block = qHTS for Inhibitors of AMA1-RON; Towards Development of Antimalarial Drug Lead: Primary Screen; Plasmodium falciparum AMA1 (3D7) - RON2 peptide interaction; AlphaScreen AMA1-biotinylated RON2 peptide binding; Potency, µM (top dose mostly 58.2 µM), inactives show at the top dose activity change, negative = inhibition, most hits filed as inhibitors; 360,000 compounds, 0.2% hits; AID 720542, 2013;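 also: potency is read from the fitted curve at half-maximal effect; 0% = vehicle wells and -100% = peptide control; nearly all actives have a fitted effect of over 45% in size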
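AMA1 (3D7) with his tag at 25 nM final met compounds first, then biotinylated RON2 peptide at 25 nM; detection used donor plus acceptor beads, 10 µg/mL apiece, read by AlphaScreen after 30 min at room temperature.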
Cycloheximide cs = Cycloheximide Counterscreen for Small Molecule Inhibitors of Shiga Toxin. cell reporter, cycloheximide protein synthesis inhibition counterscreen. max response, %. 300,000 compounds, 12% hits; in the data active = max response mostly above about 13%, no sharp cut-off; inactive = mostly below about 14%; also: read at 38.3 µM for the half of the compounds with a filed dose; 0% is about no effect
HCV inhibitor = qHTS Assay for Inhibitors of Hepatitis C Virus (HCV). Huh7.5.1 HCVcc-Cre infection, luciferase reporter, 44 h. Potency, µM (highest dose often 41.8 µM), without a hit: at the highest dose activity change, negative = inhibition, hits mostly inhibitors. 340,000 compounds, 3.4% hits; also: potency is read from the fitted curve at half-maximal effect; % is scaled to controls: 0 for no effect and ±100 for the full control effect
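Cells seeded at 1,000/well and cultured 4 h, then compounds added followed by HCVcc-Cre virus (~0.5 moi). After 44 h further culture, luciferase substrate was added, plates held 15 min at room temperature, and luminescence read for 15 sec.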
Pf growth 96h = Primary qHTS for delayed death inhibitors of the malarial parasite plastid, 96 hour incubation; 320,000 compounds, 6.9% hits; Potency, µM (series often up to 28.7 µM), for inactives: at the highest dose activity change, negative = inhibition, usual class: inhibitors; AID 504834, 2011; P. falciparum luciferase reporter growth, 96 h; also: potency is read from the fitted curve at half-maximal effect; % is scaled to controls: 0 for no effect and ±100 for the full control effect
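Readout is luminescence from an integrated firefly luciferase in P. falciparum. Red cells, 2% hematocrit and 0.05% parasitemia final, were cultured with compound through two parasite generations (96 hours) at 37 C, 5% CO2.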
Numbers without * were called inactive; i = inactive; ? = inconclusive; · = no result given; + = active, no number. Unless noted, calls follow the shape of the dose curve; as a rule, active = well fitted curve in the direction sought with a large enough effect; inconclusive = small, poorly fitted or top-dose-only effect, or another doubt; inactive = no such curve, though single readings can be large; an effect the other way counts as inactive or inconclusive.

SMILES	Pf growth 48h	Shiga inhibitor	AMA1 RON2 block	Cycloheximide cs	HCV inhibitor	Pf growth 96h
COc1cc(C2=NOC(C(=O)Nc3ccc(C(C)=O)cc3)C2)cc(OC)c1OC (stereo unspecified)	34%	81*	13%	29*	4%	?
CCCCCCC(=O)N1CCN(c2cc3c(cc2F)c(=O)c(C(=O)O)cn3CC)CC1	·	·	-24%	·	19%	·
Cc1c(O)ccc(/C=N/Nc2ncccc2[N+](=O)[O-])c1O	137%	141*	59%	32*	?	?
COc1ccc(NC(=O)c2sccc2-n2cccc2)cc1	?	25	-20%	18	14%	-8%
CCN1C(=O)[C@@H]2Cc3c([nH]c4ccccc34)C(c3ccc(OC)cc3)N2C1=S (stereo partly specified)	15µM*	32*	-14%	21*	?	?
O=C(NCCCn1ccnc1)c1ccccc1Cl	-5%	-6	-1%	-5	16%	35%
O=C(O)c1cccc(NC(=S)NC(NC(=O)c2ccccc2[N+](=O)[O-])C(Cl)(Cl)Cl)c1 (stereo unspecified)	-2%	22	-2%	7	19%	-25%
CC(C)C(C)(C#N)NC(=O)CSc1nc2scc(-c3ccc(F)cc3)c2c(=O)n1Cc1ccccc1 (stereo unspecified)	9.3µM*	-1	15%	0	-17%	4.7µM*
Cc1cccc(-n2nc(C(=O)c3ccco3)cc(-c3nc4ccccc4[nH]3)c2=N)c1	?	-1	34%	1	?	?
O=C(CSc1ccc([N+](=O)[O-])cn1)Nc1cc(C(F)(F)F)ccc1N1CCOCC1	5.2µM*	8	-13%	-3	·	-25%
O=C(NCc1cccnc1)C1CCC(c2ccc(Cl)cc2)CC1 (stereo unspecified)	?	-5	4%	-2	7.9µM*	?
CCC1CCCCN1Cc1nc2c(c(=O)n(C)c(=O)n2C)n1Cc1ccccc1 (stereo unspecified)	?	16	-2%	-5	-25%	7.4µM*
COc1ccccc1NS(=O)(=O)c1cc(NC(=O)c2ccncc2)ccc1N1CCCC1	?	2	-7%	-3	?	?
O=C(CN1CCOCC1)Nc1nc2ccc(Br)cc2s1	44%	77	-5%	27	-12%	·
CCON=O	-75%	·	·	·	·	2.7µM*
Cc1oc(-c2ccccc2F)nc1CS(=O)(=O)CC(=O)NCCCN1CC(C)CC(C)C1 (stereo unspecified)	?	12	4%	-2	-22%	?
CC(Oc1ccc(Br)cc1)C(=O)N1CCc2ccccc21 (stereo unspecified)	1.5µM*	45	36%	7	5%	22%
Cc1oc2c(CN(C)C)c(O)ccc2c(=O)c1-c1cscn1	68%	-11	-6%	1	3%	?
O=C(c1cc(C2CCCCN2C(=O)OCCF)on1)N1CCOCC1 (stereo unspecified)	·	·	8%	·	·	·
COc1ccc(OCC(=O)Nc2ccc(S(=O)(=O)Nc3cc(C)on3)cc2)cc1	-4%	·	6%	·	9%	1%
CCOC(=O)c1c(/N=C/c2ccc(OC)cc2O)sc2c1CCN(C)C2	10µM*	22	-6%	3	-14%	5.2µM*
Cn1cc(CNC(=O)Nc2ccc3c(c2)OCO3)cn1	54%	27	-2%	15*	0%	-3%
COCC(=O)Nc1cc(C)cn(Cc2ccccc2Cl)c1=O	0%	·	-1%	-2	-8%	0.083µM*
Cc1ccc(C(=O)C(NC(=O)c2ccco2)Nc2sc3c(c2C(N)=O)CCCC3)cc1 (stereo unspecified)	?	+	·	13*	-3%	28%
COc1ccccc1CN1CCN(C(=O)c2cccc3ccccc23)CC1	·	·	?	·	5%	·
SMILES	Pf growth 48h	Shiga inhibitor	AMA1 RON2 block	Cycloheximide cs	HCV inhibitor	Pf growth 96h
O=[N+]([O-])c1ccc(O)c(/C=N/Nc2ncnc3c2cnn3-c2ccccc2)c1	1.2µM*	-2	92%	-2	2.8µM*	0.52µM*
CC(=O)[C@H]1[C@H]([C@H](O)[C@H](O)CO)O[C@](O)(C(=O)O)C[C@@H]1O	-9%	·	4%	·	14%	22%
O=C(Cc1ccccc1)Nc1ccc(NC(=O)c2ccccc2)c(Cl)c1	0%	2	0%	2	-21%	?
CCN(CC)CCN1C(=O)C(=O)/C(=C(/O)c2ccc(OC)cc2)C1c1ccco1 (stereo unspecified)	-6%	46	-6%	13	32%	0.93µM*
C=CCn1c(C)cc(-c2csc(NC(=O)C3=COCCO3)n2)c1C	5.2µM*	·	8%	·	-11%	?
CCCCNC(=S)NNC(=O)c1cc(-c2ccncc2)nc2ccccc12	-3%	24	85%	19*	-5%	28%
O=C(O)c1cccc(N/N=C/c2sc(N3CCOCC3)nc2-c2ccccc2)c1	?	176*	5%	128*	5%	5.2µM*
O=C(C1=C[C@H](c2csc3ccccc23)C[C@H](OCc2ccc(CO)cc2)O1)N1CCN(Cc2ccc3c(c2)OCO3)CC1	?	-22	-25%	-3	8.9µM*	4.1µM*
CN1CCN(C(=O)/C=C\c2ccc(Cl)cc2)CC1	42%	2	-3%	-1	13%	10%
Cn1nc(C(C)(C)C)cc1C(=O)N1CCCC(c2cc(C(=O)NCc3ccccc3)no2)C1 (stereo unspecified)	·	·	2%	·	·	·
COCC1CCN(C(=O)C2CCN(c3nc(-c4ccccc4)nc4c3CCC4)CC2)C1 (stereo unspecified)	7.4µM*	-6	-4%	-2	?	?
O=C(Nc1nc2c(s1)CCCC2)C1CCCN1C(=O)c1cccs1 (stereo unspecified)	15%	17	-2%	1	-9%	-18%
O=C(O)CCCC(=O)N1N=C(c2ccccc2)CC1c1cccs1 (stereo unspecified)	35%	7	-14%	3	10%	-12%
C[C@H]1[C@H](C)CC[C@]2(C)CC[C@]3(C)C(=CC[C@@H]4[C@@]5(C)CC[C@@H](O)[C@](C)(C(=O)O)[C@@H]5CC[C@]43C)[C@H]12	?	-3	·	-2	·	13µM*
CCOC(=O)c1ccc(N/C=C/C(=O)c2ccccc2)cc1	23%	54*	-5%	43*	8%	?
COc1cc(/C=N/NC(=O)c2cc[n+]([O-])cc2)ccc1O	-1%	26	58%	-5	17%	28%
COc1ccc(/C(C)=N/NC(=O)c2cccc(S(=O)(=O)N3CCCC3)c2)c(O)c1	?	·	-11%	·	3.2µM*	?

High-throughput results as filed in PubChem BioAssay.
